Bioassay records from PubChem.
Peg3 prom inh-1: inhibitors of Peg3 promoter. actives 1.7% (n = 360,000). HeLa PEG-Prom luciferase reporter, luminescence, overnight. AID 588405. inhibition, % at 20 µM;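 active = inhibition of at least 50% at 20 µM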
Shn3 inh set2: reduces Shn3 3'UTR luciferase signal in osteoblasts | Clone20 osteoblast Shn3 3'UTR firefly luciferase, 24 h | inhibition, % at 12.5 µM | actives 0.52% (n = 360,000) | AID 588674;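 active = mean inhibition of at least 75% with every replicate also reaching 75%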
TRPM1 prom inh: inhibitors of MITF-driven TRPM1 promoter in melanoma cells. SK-MEL-5 TRPM1 promoter luciferase, 24 h. inhibition, % at 12.5 µM. actives 0.83% (n = 330,000). AID 488899;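 active = mean inhibition across replicates of 60% or more, whatever share of single replicates reaches that level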
KKLEB cytotox: CF airway cell cytotoxicity counter-screen. actives 0.36% (n = 360,000). KKLEB CF airway cells viability, ATPlite luminescence, overnight; stronger effect = lower value; cells stimulated with P. aeruginosa culture filtrate. activity change (cytotoxicity), % at 5 µM;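 active = corrected activity change at or below -50% at 5 µM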
LMP1 NFkB inh: reduces LMP1-driven NF-kappaB luciferase signal; AID 504558; LMP1-induced NF-kappaB luciferase reporter cells, luminescence; inhibition, % at 12.5 µM; actives 0.69% (n = 350,000); in the data active = inhibition above about 41%
CF NFkB block: cystic fibrosis NF-kB activation inhibition; KKLEB NF-kB-GFP reporter, PAF-induced, GFP fluorescence overnight; inhibition, % at 5 µM; actives 0.86% (n = 360,000); AID 588850;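 active = at least 50% inhibition at 5 µM, scaled per plate between neutral and stimulator controls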;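 note: PAF is a Pseudomonas aeruginosa culture filtrate used as stimulus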
Peg3 prom inh-2: Peg3 promoter inhibition confirmation. actives 84% (n = 1,300). inhibition, % at 20 µM. AID 602417. HeLa PEG-Prom luciferase reporter, luminescence, overnight. shares compounds with Peg3 prom inh-1;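 active = at 20 µM dose, 40% or more inhibition averaged across four replicates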
A number is an active result; - = inactive; ? = inconclusive; . = not tested or not shown; ! = a repeat was not active. Only some compounds are listed: those with a hit (about 2.9% of all), similar ones and a draw of the others.

SMILES | Peg3 prom inh-1 | Shn3 inh set2 | TRPM1 prom inh | KKLEB cytotox | LMP1 NFkB inh | CF NFkB block | Peg3 prom inh-2
Cc1ccc(S(=O)(=O)N(C)C[C@@H]2OCc3cnnn3CCCC(=O)N([C@H](C)CO)C[C@H]2C)cc1 | - | - | . | - | - | - | .
COc1cc(NC(=O)c2nccn2C)cc(C(=O)Nc2cccc(C(F)(F)F)c2)c1 | 53.3! | - | - | - | - | - | -
COc1ccc(OCCCC(=O)OCC(=O)N2CCN(S(=O)(=O)c3ccc(C)cc3C)CC2)cc1 | - | - | - | - | - | - | .
COc1ccc(NC(=O)N(C)[C@H]2C[C@H]3c4[nH]c5ccc(-c6cccc(C)c6)cc5c4CCN3C[C@H]2[C@H](C)O)cc1 | 92 | - | . | - | - | - | 53
COc1ccccc1CN1C(=O)C(Cc2ccccc2)ON=C1c1ncccc1C (centres undefined) | - | - | . | - | . | - | .
CCCc1ccc(C(=O)O/N=C(\N)c2ccccn2)cc1 | 108 | - | 73 | - | 69 | - | 97
O=C(Nc1cccc(F)c1)C1CC(=O)N(c2ccc(Br)cc2)C1 (centres undefined) | - | - | - | - | - | - | .
COc1ccc(S(=O)(=O)N2CCN(C(=O)c3ccc([N+](=O)[O-])o3)CC2)cc1 | - | - | - | - | - | - | .
c1ccc(-c2cc3cc4c(cc3cn2)OCO4)cc1 | - | - | - | - | - | - | .
CCC(=O)N1CCCC(C)(C(=O)NS(=O)(=O)c2ccccc2Cl)C1 (centres undefined) | - | - | . | - | . | - | .
C[C@H](CO)N1C[C@H](C)[C@@H](CN(C)Cc2ccccn2)Oc2ncc(-c3ccccc3)cc2C1=O | - | - | . | - | - | - | .
O=C(COc1ccc(-c2nnco2)cc1)N1CCOCC1 | - | - | - | - | - | - | .
N/C(=N\OC(=O)c1ccccc1)C(C(=O)NOC(=O)c1ccccc1)C1CCCCC1 (centres undefined) | 86 | - | - | - | - | - | 97
O=C(Nc1ccccc1)Nc1cccc(C(F)(F)F)c1 | - | - | - | - | - | - | .
CCn1cc([N+](=O)[O-])c(C(=O)Nc2ccn(Cc3ccccc3F)n2)n1 | - | - | - | - | - | - | .
Cc1cc(C)c2c(N)c(C(=O)Nc3ncc(C)s3)sc2n1 | 101 | - | 88 | -69 | 77 | - | 89
CCc1nc2ccc(C(=O)Nc3cccc(OCC(=O)N(C)C)c3)cn2c1N(C)Cc1ccc(OC)cc1 | 72 | - | . | - | . | - | 42
C=CC(=O)Nc1cccc(CN2C(=O)N(c3cc(OC)cc(OC)c3)Cc3cnc(NCCCCN(CC)CC)nc32)c1 | - | - | - | - | - | - | .
CCN1CCN(c2ccc(S(=O)(=O)N3CCOCC3)cc2NC(=O)/C=C/c2ccc([N+](=O)[O-])cc2)CC1 | 69.6 | - | 64.2 | - | - | - | 74.9
COC(=O)CCC1(C(N)=O)CCC(=O)c2ccccc21 (centres undefined) | - | - | - | - | - | - | .
Fc1ccc([C@@H]2CCNC[C@H]2COc2ccc3c(c2)OCO3)cc1 | 66 | - | ? | - | - | - | 62
O=S(=O)(c1cccs1)N1CCN(c2ccnc3cc(Cl)ccc23)CC1 | 51.1 | - | - | - | - | - | 69.2
CSc1ccc(CN(C)C(=O)C(Cc2ccccc2)NC(=O)c2ccccc2)cc1 (centres undefined) | 66 | - | - | - | - | - | 62
Clc1ccc(-c2csc3ncnc(NCCN4CCOCC4)c23)cc1 | - | - | - | - | - | - | .
CCC(=O)N1CCCC(C)(C(=O)Nc2nccc3ccccc23)C1 (centres undefined) | - | - | . | - | . | - | .
SMILES | Peg3 prom inh-1 | Shn3 inh set2 | TRPM1 prom inh | KKLEB cytotox | LMP1 NFkB inh | CF NFkB block | Peg3 prom inh-2
CCN(CC)CCSc1nnc2c3cc(C)ccc3n(Cc3ccccc3)c2n1 | 64 | - | . | - | . | - | 46
CCN1C(=N)N(c2ccccc2)C(=O)C(CC)(CC)C1=O | - | - | - | - | - | - | .
COc1ccc(NC(=O)c2cc(-c3cc(F)ccc3OC(C)C)n[nH]2)cc1OC | - | - | . | - | . | - | .
CC1(C(=O)NS(=O)(=O)c2ccc(C#N)cc2)CCN1C(=O)c1cccc2ccccc12 (centres undefined) | - | - | . | - | . | - | .
Cc1cc(C(=O)CN2C(=O)c3ccccc3S2(=O)=O)c(C)n1-c1ccccc1 | 92.7 | - | 81.2 | - | 73.7 | - | 93.3
O=Nc1c(-c2c(O)[nH]c3cc(Br)ccc23)[nH]c2ccccc12 | 101 | - | - | - | - | 107 | 98
COc1cccc(S(=O)(=O)N(C)C[C@H]2Oc3cc(Br)ccc3S(=O)(=O)N([C@@H](C)CO)C[C@H]2C)c1 | - | - | . | - | - | - | .
O=C(C(=O)N(Cc1ccccc1)Cc1ccccc1)c1c(-c2ccccc2)[nH]c2ccccc12 | 63.8 | - | - | -81.4 | - | 94.5 | 68.2
O=C(CCCN1C(=O)/C(=C/c2cccc(Br)c2)SC1=S)Nc1cccnc1 | 76 | - | - | - | - | - | 96
O=C(Nc1nc2ccccc2[nH]1)c1ccccc1F | 93 | - | 87 | - | 77 | - | 81
O=C(Cc1ccccc1F)Nc1cccc(S(=O)(=O)N2CCCCC2)c1 | - | - | . | - | - | - | .
COc1ccc(C(=O)N2CCC(C)(C(=O)O)C2)cc1OC (centres undefined) | - | - | . | - | . | - | .
N#CC(c1ccc(Cl)cc1)c1cccc(Cl)n1 (centres undefined) | - | - | - | - | - | - | .
COc1cccc(/C=N/Nc2ncccc2[N+](=O)[O-])c1OC | 72.5 | . | - | - | 59.4 | - | 62.4
COc1ccc2c(c1)[nH]c1c(=O)n(/N=C/C3C(C)C=C(C)CC3C)c(=O)[nH]c12 (centres undefined) | 58 | - | - | - | - | - | 45
COc1ccc(CNC(=O)Nc2nc(C(N)Cc3ccc(F)cc3)cs2)cc1 (centres undefined) | 96 | - | . | - | . | - | 98
OCCNCc1cc(Br)ccc1OCc1ccc(Cl)cc1Cl | 65 | - | - | - | - | - | 62
COC(=O)C[C@H]1c2ccccc2S(=O)(=O)N1c1cccc(OC)c1 | - | - | - | - | - | - | .
CC1=C(C(=O)N(C)C)CC(CC(=O)NCCCN(C)C)C(=O)N1Cc1ccccc1 (centres undefined) | - | - | . | - | - | - | .
Cc1c(C(=O)N2CCN(c3ccc(F)cc3)CC2)sc2ncnc(N3CCN(c4ccccn4)CC3)c12 | 50 | - | - | - | - | - | 87
COc1ccc(CN(C)C(=O)C(Cc2ccccc2)NC(=O)c2ccccc2)cc1F (centres undefined) | 54 | - | - | - | - | - | 84
Cc1ccc(-c2nc(-c3ccccn3)no2)cc1Cl | 93 | - | 83 | -67 | 68 | - | 72
CN1C(=O)N(CC(=O)c2ccc3c(c2)OCO3)C(=O)C12CCCCC2 | - | - | . | - | - | - | .
CCCCOc1cccc(-c2cc(C(=O)NNC(=S)NCC)c3ccccc3n2)c1 | - | - | - | - | - | - | .
